Shown are actives, neighbours in structure and some others; about 2.5% of the full set was active somewhere.
Cruzain inh Det – cruzain (T. cruzi) inhibition with detergent. P25779. purified cruzain, Z-FR-AMC fluorescence, 0.01% Triton. Potency, µM, for the others: max response, negative = inhibition, usual class: inhibitors. 200,000 compounds, 0.43% hits;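 further: plate controls were neutral wells for no effect and buffer without enzyme for full effect; nearly all actives have a fitted effect of over 40% in size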
Target sequence (P25779 123-467 limits assumed): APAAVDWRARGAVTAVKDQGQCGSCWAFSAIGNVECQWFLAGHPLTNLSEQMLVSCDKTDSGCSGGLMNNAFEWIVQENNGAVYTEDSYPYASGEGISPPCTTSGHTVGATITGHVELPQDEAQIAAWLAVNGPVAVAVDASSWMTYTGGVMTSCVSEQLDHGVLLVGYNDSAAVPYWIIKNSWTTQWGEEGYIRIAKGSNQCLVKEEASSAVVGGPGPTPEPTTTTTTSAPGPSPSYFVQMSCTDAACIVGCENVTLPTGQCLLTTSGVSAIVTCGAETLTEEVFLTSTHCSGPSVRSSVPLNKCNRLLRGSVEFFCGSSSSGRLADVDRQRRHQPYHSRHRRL
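Z-FR-AMC hydrolysis (2 uM substrate) by cruzain (1.5 nM) monitored kinetically at ex 360/em 450 nm after 15 min room-temperature compound exposure; 0.01% Triton X-100, pH 5.5, 5 mM DTT.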
Cruzain inh noDet – inhibitors of Trypanosoma cruzi cruzain without detergent. AID 1476. purified cruzain, Z-FR-AMC fluorescence, no detergent. Potency, µM, inactives show max response, negative = inhibition, hits mostly inhibitors. 200,000 compounds, 2.3% hits. P25779;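 further: plate controls were enzyme without inhibitor for no effect and buffer without enzyme for full effect; nearly all actives have a fitted effect of over 40% in size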
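Detergent-free condition (0.00005% Triton X-100) in acetate buffer pH 5.5 with DTT. 1.5 nM enzyme and compound were pre-mixed 15 min, then 2 uM Z-FR-AMC substrate added; reaction progress from fluorescence change between first and third reads (60 s).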
The depositor's hits bear a star; u = inconclusive; x = not tested or not shown. The call rests on the fitted dose curve; in most records, active means well fitted curve in the direction sought with a large enough effect; inconclusive means small, poorly fitted or top-dose-only effect, or another doubt; inactive means no such curve, though single readings can be large; an effect the other way counts as inactive or inconclusive. Potency means the concentration at half of the fitted maximal effect.

SMILES | Cruzain inh Det | Cruzain inh noDet
CC(Oc1ccccc1)C(=O)OCc1cc(=O)n2nc(C(C)C)sc2n1 (stereo unspecified) | 0.0% | 4.4%
CCc1ccc(N(CC)C(=O)Cn2cnc3sc(C)c(S(=O)(=O)N4CCN(c5ncccn5)CC4)c3c2=O)cc1 | -1.5% | -3.3%
COc1cc(OC)cc(-c2nnc(SCC(=O)N3CCC(C)CC3)o2)c1 | -4.4% | -1.5%
Cc1cc(N2CCCCC2)nc2ccc(NC(=O)c3cccc(Cl)c3)cc12 | -10.2% | -11.3%
O=C1CC(N2C(=O)/C(=C/C=C/c3ccccc3)SC2=S)C(=O)N1c1ccccc1 (stereo unspecified) | -5.9% | 15.8µM*
COc1cc(/C=C/c2nc(C#N)c(N3CCN(C)CC3)o2)cc(OC)c1OC | -0.6% | 12.6µM*
O=C(O)C/C(=C\c1ccccc1)C(=O)O | 3.3% | 1.7%
COc1cc(OC)cc(C(=O)NC(=S)NCCc2ccccc2)c1 | -1.2% | 6.3%
Cc1cc(C(=O)COC(=O)Cc2n[nH]c(=O)c3ccccc23)c(C)n1-c1ccc2c(c1)OCCO2 | -3.6% | 15.8µM*
COc1ccc(-c2n[nH]c3c2C(c2ccc(O)cc2)N(c2ccc(Br)cc2)C3=O)cc1 (stereo unspecified) | -1.4% | u
CN(C)c1ccc(/C=N\NC(=S)SCN2C(=O)C3CCC(C)(C2=O)C3(C)C)cc1 (stereo unspecified) | 1.9% | 31.6µM*
O=S1(=O)c2ccccc2N(Cc2ccc(Cl)cc2)c2ccccc21 | -1.8% | 21.1%
COc1ccccc1CNC(=O)Cn1c(=O)oc2cc(S(=O)(=O)NCc3ccccc3)ccc21 | -2.6% | u
Cc1cnc2c(c1SCC(=O)NCc1ccc(F)cc1)c(=O)n(C)c(=O)n2C | 0.4% | -3.5%
COc1ccc(COc2cc(-c3cccc(OC)c3)nc3ccc(N)cc23)cc1 | 0.1% | u
COc1ccccc1CNC(=O)c1ccc(CSc2nc3ccncc3n2Cc2cccc(F)c2)cc1 | -2.1% | -18.7%
CCOc1ccc2c(c1)c(=O)c(C(=O)c1ccc(CC)cc1)cn2CC(=O)Nc1ccc2c(c1)OCCO2 | -0.9% | 0.2%
O=C(OCc1nc2scc(-c3ccccc3)c2c(=O)[nH]1)c1cccc([N+](=O)[O-])c1 | -6.6% | 25.1µM*
CCC(=O)Nc1cc(C(=O)OCc2ccc(C(=O)Oc3ccccc3)cc2)ccc1C | -2.4% | 12.6µM*
CCC(Oc1ccccc1)C(=O)Nc1ccc(-c2nnc(-c3ccco3)o2)cc1 (stereo unspecified) | -6.6% | 8.8%
CCn1c(CNC(=O)Cc2ccc(OC)cc2)nnc1SCC(=O)Nc1nccs1 | 4.6% | -6.6%
O=C1CN(C(=O)COC(=O)Cc2ccsc2)c2ccccc2N1 | -2.0% | -2.5%
COc1ccc(/C=N/NC(=O)c2nc(Cl)c(Cl)c(N)c2Cl)cc1COc1ccccc1F | -0.3% | -8.4%
CCC(=O)Nc1nnc(SCC(=O)c2ccc3c(c2)Cc2ccccc2-3)s1 | 4.8% | 20µM*
O=C(CSc1nc2c(c(=O)[nH]1)CCC2)Nc1cccc(Cl)c1 | 4.0% | -2.8%
SMILES | Cruzain inh Det | Cruzain inh noDet
CC(=O)Nc1ccc(NC(=O)C(C)OC(=O)CNC(=O)c2sc3ccccc3c2Cl)cc1 (stereo unspecified) | 11.2µM* | 10µM*
Cc1ccc(NC(=O)Nc2nnc(CSCCOc3ccc(Cl)cc3)s2)cc1 | 0.0% | 7.94µM*
COCCn1c(=O)c(C)nc2cnc(N3CCNCC3)nc21 | -10.9% | 1.7%
Cc1cc(C(=O)CSc2nnnn2-c2ccc(O)cc2)c(C)n1Cc1ccc2c(c1)OCO2 | -0.5% | 15.8µM*
O=C(c1cc2c(ccc3ccccc32)oc1=O)N1CCCC1 | -26.8% | u
CC1CCC(C(=O)O)([C@H](Br)C(=O)O)CC1 (stereo partly specified) | 3.2% | 0.9%
Cc1ccc(C2=Nc3ccccc3N(CC(=O)Nc3ccccc3F)C(=O)C2)cc1C | -7.8% | -20.8%
COc1ccc(CNC(=O)C(Cc2ccccc2)NS(=O)(=O)c2ccc3c(c2)CCN3C(C)=O)cc1 (stereo unspecified) | -4.1% | 10.2%
CCOc1ccc(S(=O)(=O)N(CC(=O)Nc2ccc3c(c2)OCO3)c2ccc(C)cc2)cc1 | -7.6% | 1.4%
COc1ccc(C2c3c(n(C)c4ccccc34)C(=O)N2CC(=O)Nc2cc(Cl)ccc2C)cc1 (stereo unspecified) | -5.7% | -14.4%
Cc1ccccc1C(=O)NC(CC(C)C)C(=O)OCc1cc(=O)n2cc(Br)ccc2n1 (stereo unspecified) | 14.1µM* | 15.8µM*
CC(=O)c1ccc(Sc2nnnn2-c2ccccc2)c([N+](=O)[O-])c1 | 0.0% | 0.9%
COc1ccccc1NC(=O)c1cc(S(=O)(=O)N2CCN(c3ccccc3Cl)CC2)ccc1F | 0.7% | 10µM*
Cc1ccc(S(=O)(=O)c2c(Nc3cc(C)ccc3C)sc(C(=O)c3ccc4c(c3)OCO4)c2N)cc1 | 9.2% | -27.0%
COC(=O)CN(C#N)c1nc(NC(C)C)nc(OC)n1 | 22.4µM* | 20µM*
NCCSC(c1ccccc1)c1ccccc1 | -1.4% | -1.3%
Cc1ccc(OCC(=O)Nc2ccc(-c3nc4ccc(C)cc4o3)cc2)cc1 | 1.0% | 25.1µM*
CCCOc1ccc(-c2nc(C#N)c(N3CCN(C)CC3)o2)cc1 | 1.3% | -9.5%
COc1ccc(Nc2ccc3cc(S(=O)(=O)N4CCCC4)ccc3n2)cc1OC | -7.3% | -12.9%
Cc1ccc(-c2nnc(SCC(=O)Nc3sc(C)c(C)c3C#N)n2C)cc1 | 0.8% | u
O=C(Cc1csc(N2CCOCC2)n1)N/N=C/c1ccc(F)cc1 | 3.3% | -0.6%
COc1ccc(/C(N)=N/OC(=O)c2cc(-c3ccccc3)nc3ccccc23)cc1 | -1.8% | 20µM*
CCSc1nnc(NC(=O)CSc2nc3c(c(=O)n2-c2ccccc2OC)SCC3)s1 | 28.2µM* | -28.5%
CC1=C(C(=O)OCc2ccc3c(c2)OCO3)C(c2ccccc2OCc2ccccc2)NC(=O)N1 (stereo unspecified) | -0.7% | 15.8µM*
O=C(c1ccccc1)n1nc(-c2ccco2)nc1NCc1ccccc1Cl | -1.9% | -2.2%
SMILES | Cruzain inh Det | Cruzain inh noDet
COc1ccc(/C=C2\SC(=O)N=C2N)cc1 | 0.3% | 31.6µM*
CN1C(=O)C2(SCC(=O)N2c2cccc(C(F)(F)F)c2)c2ccccc21 (stereo unspecified) | -6.2% | u
Cc1ccc(-c2nnc(SCC(=O)n3c4c(c5ccccc53)CCCC4)o2)cc1 | 1.5% | -18.4%
O=C(CCN1CCOCC1)c1ccc2c(c1)OCCO2 | -22.6% | -13.9%
CC1(C)CC2CC(C)(CN2C(=O)COC(=O)c2cc(Cl)cc(Cl)c2N)C1 (stereo unspecified) | -8.2% | 0.1%
Cc1sc2ncnc(Sc3ccccc3C(=O)Nc3ccc(Br)cc3)c2c1C | -3.8% | 12.6µM*
Cc1cccc(C2=NN(c3ccc(Br)cc3)[C@@H](C(=O)N3CCOC3=O)[C@@H]2c2ccc(F)cc2)c1 | -14.2% | 17.8µM*
CC(NC(=O)c1ccccc1)C(=O)OCC(=O)N1c2ccccc2Sc2ccccc21 (stereo unspecified) | u | -5.2%
COc1ccc(NC(=O)CSC2=Nc3ccccc3C3=NC(CCC(=O)NCc4ccc(F)cc4)C(=O)N23)cc1Cl (stereo unspecified) | -4.0% | -5.1%
c1csc(C2Nc3cccc4cccc(c34)N2)c1 | -8.1% | 7.94µM*
CC(CCc1ccccc1)NC(=O)c1ccccc1 (stereo unspecified) | 1.1% | 10.4%
CC1=C(C(=O)Nc2ccccc2C)C(c2cccs2)n2nc(SCc3ccccc3)nc2N1 (stereo unspecified) | -0.7% | 25.1µM*
Cc1ccc(C2=CC(c3cccs3)n3nnnc3N2)cc1 (stereo unspecified) | 4.9% | 15.8µM*
COc1ccc(C(=O)On2c(-c3ccc(Br)cc3)nc3ccccc3c2=O)cc1 | -2.1% | u

Screening results: PubChem BioAssay, National Center for Advancing Translational Sciences (NCATS)
